Data taken from PubChem BioAssay (NCATS).
Inconclusive results are not listed. Where a call stands in place of a potency, no number is given. A number with no mark means an inactive call. Calls of active or inactive are those of the source. The call rests on the fitted dose curve; in most records, active means well fitted curve in the direction sought with a large enough effect; inconclusive means small, poorly fitted or top-dose-only effect, or another doubt; inactive means no such curve, though single readings can be large; an effect the other way counts as inactive or inconclusive.

Experiments:
[1] = target: ATP-dependent 6-phosphofructokinase (Trypanosoma brucei brucei) (UniProt O15648); experiment: qHTS Assay to Find Inhibitors of T. brucei phosphofructokinase: hit validation (AID 492961);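 further: luminescence reports ADP formed as PFK phosphorylates fructose-6-phosphate with ATP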
Outline: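 Percent activity derived from corrected luminescence, normalized between 0x and 1x enzyme controls, then fitted to concentration-response curves. Conditions: 1.25 nM PFK, 0.1 mM ATP, 0.5 mM F6P, 45 min RT.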

[2] = qHTS profiling for inhibitors of Plasmodium falciparum proliferation (AID 504749); further: potency means the concentration at half of the fitted maximal effect; on all read-outs here: nearly all actives have a fitted effect of over 60% in size; conditions: P. falciparum in erythrocytes, SYBR Green DNA, 72 h; for activity, negative = inhibition: at 28.7 µM (top of the series)
Outline: (§1)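 Parasite proliferation within erythrocytes, 72 h exposure. Endpoint: SYBR Green I fluorescence after overnight lysis at room temperature. Controls: 0.29 uM artemisinin, DMSO.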

AA1029 = experiment: as above; conditions: P. falciparum in erythrocytes, SYBR Green DNA, 72 h; series mostly up to 28.7 µM
Outline: as §1

AS120 = experiment: as above; conditions: P. falciparum in erythrocytes, SYBR Green DNA, 72 h; series mostly up to 28.7 µM
Outline: as §1

CP185 = experiment: as above; conditions: P. falciparum in erythrocytes, SYBR Green DNA, 72 h; series mostly up to 28.7 µM
Outline: as §1

CP191 = experiment: as above; conditions: P. falciparum in erythrocytes, SYBR Green DNA, 72 h; series mostly up to 28.7 µM
Outline: as §1

CP211 = experiment: as above; conditions: P. falciparum in erythrocytes, SYBR Green DNA, 72 h; series mostly up to 28.7 µM
Outline: as §1

CP217 = experiment: as above; conditions: P. falciparum in erythrocytes, SYBR Green DNA, 72 h; series mostly up to 28.7 µM
Outline: as §1

CP238 = experiment: as above; conditions: P. falciparum in erythrocytes, SYBR Green DNA, 72 h; series mostly up to 28.7 µM
Outline: as §1

CP262 = experiment: as above; conditions: P. falciparum in erythrocytes, SYBR Green DNA, 72 h; series mostly up to 28.7 µM
Outline: as §1

CP265 = experiment: as above; conditions: P. falciparum in erythrocytes, SYBR Green DNA, 72 h; series mostly up to 28.7 µM
Outline: as §1

Dd2 = experiment: as above; conditions: P. falciparum in erythrocytes, SYBR Green DNA, 72 h; series mostly up to 28.7 µM
Outline: as §1

ECU = experiment: as above; conditions: P. falciparum in erythrocytes, SYBR Green DNA, 72 h; series mostly up to 28.7 µM
Outline: as §1

HB3 = experiment: as above; conditions: P. falciparum in erythrocytes, SYBR Green DNA, 72 h; series mostly up to 28.7 µM
Outline: as §1

N140 = experiment: as above; conditions: P. falciparum in erythrocytes, SYBR Green DNA, 72 h; series mostly up to 28.7 µM
Outline: as §1

ATS189 = experiment: as above; conditions: P. falciparum in erythrocytes, SYBR Green DNA, 72 h; series mostly up to 28.7 µM
Outline: as §1

CP192 = experiment: as above; conditions: P. falciparum in erythrocytes, SYBR Green DNA, 72 h; series mostly up to 28.7 µM
Outline: as §1

CP252 = experiment: as above; conditions: P. falciparum in erythrocytes, SYBR Green DNA, 72 h; series mostly up to 28.7 µM
Outline: as §1

CP286 = experiment: as above; conditions: P. falciparum in erythrocytes, SYBR Green DNA, 72 h; series mostly up to 28.7 µM
Outline: as §1

FAB9 = experiment: as above; conditions: P. falciparum in erythrocytes, SYBR Green DNA, 72 h; series mostly up to 28.7 µM
Outline: as §1

Sequence of ATP-dependent 6-phosphofructokinase (Trypanosoma brucei brucei) (O15648 whole entry, looked up): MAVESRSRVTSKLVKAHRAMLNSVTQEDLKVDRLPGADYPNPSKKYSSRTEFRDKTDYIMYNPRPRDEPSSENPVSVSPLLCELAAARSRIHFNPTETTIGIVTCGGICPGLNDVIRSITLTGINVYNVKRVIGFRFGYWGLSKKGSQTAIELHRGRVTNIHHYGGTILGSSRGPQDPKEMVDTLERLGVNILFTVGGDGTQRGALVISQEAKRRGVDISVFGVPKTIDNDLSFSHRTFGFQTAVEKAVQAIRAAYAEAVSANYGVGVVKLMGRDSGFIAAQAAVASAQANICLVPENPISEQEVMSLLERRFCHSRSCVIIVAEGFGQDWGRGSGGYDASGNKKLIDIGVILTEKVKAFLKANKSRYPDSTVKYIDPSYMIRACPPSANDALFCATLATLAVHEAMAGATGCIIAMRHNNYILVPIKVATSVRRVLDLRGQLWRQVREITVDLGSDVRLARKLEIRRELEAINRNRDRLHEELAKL

COc1cc(/C=C2\CCC/C(=C\c3ccc(O)c(OC)c3)C2=O)ccc1O
Potency [1]: inactive | Potency ([2]; parasite line A): 11200 nM (active) | Potency ([2]; parasite line B): 10000 nM (active) | Potency (AA1029): 12600 nM (active) | Potency (AS120): 8910 nM (active) | Potency (CP185): 11200 nM (active) | Potency (CP191): 10000 nM (active) | Potency (CP211): 16900 nM (active) | Potency (CP217): 11200 nM (active) | Potency (CP238): 10000 nM (active) | Potency (CP262): inactive | Potency (CP265): 14100 nM (active) | Potency (Dd2): 11200 nM (active) | Potency (ECU): 11200 nM (active) | Potency (HB3): 12600 nM (active) | Potency (N140): 11200 nM (active)

CCCSS/C(CCO)=C(/C)N(C=O)Cc1cnc(C)nc1N
Potency [1]: inactive | activity, negative = inhibition ([2]; parasite line A): -20.8% | activity, negative = inhibition ([2]; parasite line B): -22.2% | Potency (AA1029): inactive | Potency (AS120): inactive | Potency (ATS189): inactive | Potency (CP185): inactive | Potency (CP191): inactive | Potency (CP192): inactive | Potency (CP211): inactive | Potency (CP217): inactive | Potency (CP238): inactive | Potency (CP252): inactive | Potency (CP262): inactive | Potency (CP265): inactive | Potency (CP286): inactive | Potency (Dd2): inactive | Potency (ECU): inactive | Potency (FAB9): inactive | Potency (HB3): inactive | Potency (N140): inactive

C=C1C(n2cnc3c(=O)[nH]c(N)nc32)C[C@H](O)[C@H]1CO (stereo partly specified)
Potency [1]: inactive | activity, negative = inhibition ([2]; parasite line A): 9.61% | activity, negative = inhibition ([2]; parasite line B): -7.65% | Potency (AA1029): inactive | Potency (AS120): inactive | Potency (ATS189): inactive | Potency (CP191): inactive | Potency (CP192): inactive | Potency (CP211): inactive | Potency (CP217): inactive | Potency (CP238): inactive | Potency (CP252): inactive | Potency (CP265): inactive | Potency (Dd2): inactive | Potency (ECU): inactive | Potency (FAB9): inactive | Potency (HB3): inactive | Potency (N140): inactive

CC(C)(C)NC[C@H](O)CSc1nc(-c2ccc(C(N)=O)s2)cs1
Potency [1]: inactive | activity, negative = inhibition ([2]; parasite line A): -8.78% | activity, negative = inhibition ([2]; parasite line B): -3.22% | Potency (AA1029): inactive | Potency (AS120): inactive | Potency (ATS189): inactive | Potency (CP185): inactive | Potency (CP191): inactive | Potency (CP192): inactive | Potency (CP211): inactive | Potency (CP217): inactive | Potency (CP238): inactive | Potency (CP252): inactive | Potency (CP262): inactive | Potency (CP265): inactive | Potency (CP286): inactive | Potency (Dd2): inactive | Potency (ECU): inactive | Potency (FAB9): inactive | Potency (HB3): inactive | Potency (N140): inactive

CC1CCC(O)C/C1=C\C=C1/CCCC2(C)C1CCC2C(C)/C=C/C(C)C(C)C (stereo unspecified)
Potency [1]: inactive | activity, negative = inhibition ([2]; parasite line A): -1.73% | activity, negative = inhibition ([2]; parasite line B): -28.9% | Potency (AA1029): inactive | Potency (AS120): inactive | Potency (ATS189): inactive | Potency (CP185): inactive | Potency (CP191): inactive | Potency (CP192): inactive | Potency (CP211): inactive | Potency (CP217): inactive | Potency (CP238): inactive | Potency (CP252): inactive | Potency (CP262): inactive | Potency (CP265): inactive | Potency (CP286): inactive | Potency (Dd2): inactive | Potency (FAB9): inactive | Potency (HB3): inactive

Cc1c(C)c2c(c(C)c1O)CCC(C)(CCCC(C)CCCC(C)CCCC(C)C)O2 (stereo unspecified)
Potency [1]: inactive | activity, negative = inhibition ([2]; parasite line A): 15.7% | activity, negative = inhibition ([2]; parasite line B): 8.58% | Potency (AA1029): inactive | Potency (AS120): inactive | Potency (ATS189): inactive | Potency (CP185): inactive | Potency (CP191): inactive | Potency (CP192): inactive | Potency (CP211): inactive | Potency (CP217): inactive | Potency (CP238): inactive | Potency (CP252): inactive | Potency (CP262): inactive | Potency (CP265): inactive | Potency (CP286): inactive | Potency (ECU): inactive | Potency (FAB9): inactive | Potency (HB3): inactive | Potency (N140): inactive

CC1(C)SC2[C@@H](N=CN3CCCCCC3)C(=O)N2[C@H]1C(=O)O (stereo partly specified)
Potency [1]: inactive | activity, negative = inhibition ([2]; parasite line A): 0.0196% | activity, negative = inhibition ([2]; parasite line B): -13% | Potency (AA1029): inactive | Potency (AS120): inactive | Potency (ATS189): inactive | Potency (CP185): inactive | Potency (CP191): inactive | Potency (CP192): inactive | Potency (CP211): inactive | Potency (CP217): inactive | Potency (CP238): inactive | Potency (CP252): inactive | Potency (CP262): inactive | Potency (CP265): inactive | Potency (CP286): inactive | Potency (Dd2): inactive | Potency (ECU): inactive | Potency (FAB9): inactive | Potency (HB3): inactive | Potency (N140): inactive

CCC(C(=O)C(C)C(O)C(C)CCc1ccc(C)c(O)c1C(=O)O)C1OC(CC)(C2CC[C@@](O)(CC)C(C)O2)CC1C (stereo partly specified)
Potency [1]: inactive | Potency ([2]; parasite line A): 794 nM (active) | Potency ([2]; parasite line B): 1120 nM (active) | Potency (AA1029): 708 nM (active) | Potency (AS120): 398 nM (active) | Potency (ATS189): 1260 nM (active) | Potency (CP185): 1120 nM (active) | Potency (CP191): 708 nM (active) | Potency (CP211): 536 nM (active) | Potency (CP217): 1000 nM (active) | Potency (CP238): 1000 nM (active) | Potency (CP252): 794 nM (active) | Potency (CP262): 953 nM (active) | Potency (CP265): 891 nM (active) | Potency (CP286): 631 nM (active) | Potency (Dd2): 794 nM (active) | Potency (ECU): 708 nM (active) | Potency (FAB9): 2000 nM (active) | Potency (HB3): 631 nM (active) | Potency (N140): 562 nM (active)

CC(C)C(=O)OCC(=O)[C@@]12OC(C3CCCCC3)O[C@@H]1CC1C3CCC4=CC(=O)C=C[C@]4(C)C3[C@@H](O)C[C@@]12C (stereo partly specified)
Potency [1]: inactive | Potency ([2]; parasite line A): 794 nM (active) | Potency ([2]; parasite line B): 562 nM (active) | Potency (AA1029): 891 nM (active) | Potency (AS120): 794 nM (active) | Potency (ATS189): 891 nM (active) | Potency (CP185): 794 nM (active) | Potency (CP191): 708 nM (active) | Potency (CP211): 1350 nM (active) | Potency (CP217): 794 nM (active) | Potency (CP238): 1000 nM (active) | Potency (CP252): 1000 nM (active) | Potency (CP265): 1000 nM (active) | Potency (CP286): 794 nM (active) | Potency (Dd2): 1410 nM (active) | Potency (ECU): 1120 nM (active) | Potency (FAB9): 2000 nM (active) | Potency (HB3): 1120 nM (active) | Potency (N140): 794 nM (active)

Cn1cc(C(=O)[C@@H]2CCc3[nH]cnc3C2)c2ccccc21
Potency [1]: inactive | activity, negative = inhibition ([2]; parasite line A): 5.71% | activity, negative = inhibition ([2]; parasite line B): 16.1% | Potency (AA1029): inactive | Potency (AS120): inactive | Potency (ATS189): inactive | Potency (CP185): inactive | Potency (CP191): inactive | Potency (CP192): inactive | Potency (CP211): inactive | Potency (CP217): inactive | Potency (CP238): inactive | Potency (CP252): inactive | Potency (CP262): inactive | Potency (CP265): inactive | Potency (CP286): inactive | Potency (Dd2): inactive | Potency (ECU): inactive | Potency (FAB9): inactive | Potency (HB3): inactive | Potency (N140): inactive
